# Measured values taken from PubChem BioAssay (NCATS).
# Inconclusive results are not listed. The source made the active and inactive calls. Calls come from the whole dose curve; as a rule, active = well fitted inhibition curve with a large enough effect; inconclusive = small, poorly fitted or top-dose-only effect; inactive = flat fitted curve, though single readings scatter.
# Biological target: Calcium and integrin-binding protein 1 (Homo sapiens) (UniProt Q99828)
# Assay: Primary qHTS for Identification of Calcium Integrin Binding Protein 1 (CIB1) Competitor (AID 1508620); note: top concentration of the series differs between compounds
# Conditions: CIB1-GST / FITC-alphaIIb peptide fluorescence polarization; series mostly up to 114 µM; activity change, negative = inhibition: at the top concentration
# Outline: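 Fluorescence polarization competition: GST-tagged CIB1 (1 uM final) preincubated with compound 15 min at room temperature, then FITC-labelled alphaIIb peptide (100 nM final) added. After 15 min at room temperature, polarization read at Ex 480/Em 540.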
# % is set by controls: 0 for no effect and ±100 for the full control effect.
# Calcium and integrin-binding protein 1 (Homo sapiens), sequence (Q99828 whole entry, looked up): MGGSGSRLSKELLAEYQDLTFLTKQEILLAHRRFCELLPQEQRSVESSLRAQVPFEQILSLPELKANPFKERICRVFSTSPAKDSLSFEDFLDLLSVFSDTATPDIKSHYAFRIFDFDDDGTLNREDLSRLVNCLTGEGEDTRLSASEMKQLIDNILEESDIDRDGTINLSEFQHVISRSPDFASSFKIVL
row,SMILES,"activity change, negative = inhibition"
1,C[C@@H]1O[C@@H](O[C@H]2[C@H](OC(=O)[C@]34CCC(C)(C)C[C@H]3C3=CCC5[C@@]6(C)C[C@H](O)[C@H](O[C@@H]7O[C@H](CO)[C@@H](O)[C@H](O)[C@H]7O)[C@@](C)(CO)C6[C@H](O)C[C@@]5(C)[C@]3(C)CC4)OC[C@H](O)[C@@H]2O)[C@H](O)[C@H](O)[C@H]1O[C@@H]1OC[C@@H](O)[C@H](O[C@@H]2OC[C@](O)(CO)[C@H]2O)[C@H]1O (some centres undefined),3.34% [at 12.4 µM] (inactive)
2,C[C@@H]1O[C@@H](O[C@@H]2[C@@H](O)[C@H](O[C@H]3CC[C@@]4(C)C(CC[C@]5(C)C4CC=C4[C@@H]6CC(C)(C)CC[C@]6(C(=O)O[C@@H]6O[C@H](CO)[C@@H](O)[C@H](O)[C@H]6O)CC[C@]45C)C3(C)C)O[C@H](C(=O)O)[C@H]2O)[C@H](O)[C@H](O)[C@H]1O (some centres undefined),-0.772% [at 30.2 µM] (inactive)
3,CC1CCC2(C=O)C(CO)=CCCC2C1(C)CC(=O)O (centres undefined),5% (inactive)
4,C=C[C@@H]1[C@H](O[C@@H]2O[C@H](CO)[C@@H](O)[C@H](O)[C@H]2O)OC=C(C(=O)O)[C@H]1CCOC(=O)/C=C/c1ccc(O)c(O)c1,-2.98% [at 57.7 µM] (inactive)
5,Nc1nc2c(c(=O)[nH]1)C[C@@H](CCc1ccc(C(=O)N[C@@H](CCC(=O)O)C(=O)O)cc1)CN2,-10.5% (inactive)
6,C=C1[C@H](OC(C)=O)[C@H]2[C@@H](OC(C)=O)[C@](C)(OC(C)=O)C[C@]2(OC(C)=O)C(=O)[C@H](C)/C=C/C(C)(C)C(=O)[C@H](OC(=O)C(C)CC)[C@H]1OC(C)=O (some centres undefined),4.57% [at 30.2 µM] (inactive)
7,C[C@@H]1N[C@H]2N(C1=O)c1ccccc1[C@@]2(O)C[C@@H]1C(=O)N[C@@H](C)c2nc3ccccc3c(=O)n21,5.41% [at 57.7 µM] (inactive)
8,COc1cc2c(cc1OC)[C@@H]1[C@H](O)[C@@H](OC)C=C3CCN(C2)[C@H]31,-4.17% [at 57.7 µM] (inactive)
9,C=C(C)C(=O)O[C@H]1C[C@@](C)(O)C(=O)CC(O)/C(C)=C\[C@H]2OC(=O)C(=C)[C@H]12 (some centres undefined),-13% [at 57.7 µM] (inactive)
10,COc1cc(O)cc(C)c1C(=O)OC1C(CO)OC(OC2C(O)C(O)C(O)C(O)C2O)C(O)C1O (centres undefined),-7.58% [at 57.7 µM] (inactive)
11,NC1(C(=O)NC(CCO)c2ccc(Cl)cc2)CCN(c2ncnc3[nH]ccc23)CC1 (centres undefined),1.75% (inactive)
12,CC/C=C\C/C=C\C/C=C\CCCCCCCC(=O)OCC(O)COC1OC(CO)C(O)C(O)C1O (centres undefined),3.91% [at 57.7 µM] (inactive)
13,COCCOc1cnc2ccn([C@H](C)c3nnc4c(F)cc(-c5cnn(C)c5)cn34)c(=O)c2c1,-4.4% (inactive)
14,OCc1ccc(O[C@@H]2O[C@H](CO)[C@@H](O)[C@H](O)[C@H]2O)cc1,-4.49% (inactive)
15,COc1cc(C(=O)OC[C@H]2O[C@@H](Oc3ccccc3/C=C/C(=O)O)[C@H](O)[C@@H](O)[C@@H]2O)cc(OC)c1OC,-9.7% [at 57.7 µM] (inactive)
16,C/C1=C\CCC(C)CCO[C@@H]2O[C@H](CO[C@@H]3OC[C@H](O)[C@H](O)[C@H]3OC1=O)[C@@H](O)[C@H](O)[C@H]2O (some centres undefined),-4.14% [at 57.7 µM] (inactive)
17,COc1ccc(CCO[C@@H]2O[C@H](CO[C@@H]3OC[C@H](O)[C@H](O)[C@H]3O)[C@@H](O)[C@H](O)[C@H]2O)cc1,1.53% [at 57.7 µM] (inactive)
18,COc1ccc(C2(O)c3ccccc3NC(=O)C2O)cc1 (centres undefined),-1.37% (inactive)
19,COC(=O)c1c(C)cc(OC(=O)c2c(C)cc(OC)cc2OC)cc1O[C@@H]1O[C@H](CO)[C@@H](O)[C@H](O)[C@H]1O,-9.73% [at 57.7 µM] (inactive)
20,CC1(C)CCCC2(C)C1CC=C1C(=O)OC(O)C12O (centres undefined),1.18% (inactive)

row,SMILES,"activity change, negative = inhibition"
1,C[C@H]1C(=O)N2c3ccccc3[C@@]3(O)C[C@@H]4C(=O)N[C@](C)(c5nc6ccccc6c(=O)n54)N1[C@@H]23,-1.47% [at 57.7 µM] (inactive)
2,O=C(/C=C/c1ccc(O)cc1)N[C@@H](Cc1ccc(O)cc1)C(=O)O,-0.539% [at 57.7 µM] (inactive)
3,Cc1[nH]nc(C(F)(F)F)c1Cc1sc2c(c1C(=O)N1C[C@](C)(O)CO1)c(=O)n(C)c(=O)n2C(C)C,1.69% (inactive)
4,O=C(/C=C/c1ccccc1)OC[C@]12O[C@H]1[C@@H](O)[C@@H]1C=CO[C@@H](O[C@@H]3O[C@H](CO)[C@@H](O)[C@H](O)[C@H]3O)[C@@H]12,0.537% [at 57.7 µM] (inactive)
5,FC(F)(F)c1cc(-c2ncn(/C=C\c3nnco3)n2)cc(C(F)(F)F)c1,-1.96% (inactive)
6,C=C[C@H]1C(O[C@@H]2O[C@H](CO)[C@@H](O)[C@H](O)[C@H]2O)OC=C2C(=O)N3CCc4c([nH]c5ccccc45)C3CC21 (some centres undefined),32.4% [at 57.7 µM] (inactive)
7,CC1(C)CC[C@]2(C(=O)O[C@@H]3O[C@H](CO)[C@@H](O)[C@H](O)[C@H]3O)CC[C@]3(C)C(=CCC4[C@@]5(C)C[C@@H](O)[C@H](O)C(C)(C)C5CC[C@]43C)C2[C@@H]1O (some centres undefined),-10.2% [at 30.2 µM] (inactive)
8,CC1(C)CC[C@@]2(C(=O)O[C@@H]3O[C@H](CO)[C@@H](O)[C@H](O)[C@H]3O)C(C1)C1=CCC3[C@@]4(C)CC[C@@H](O[C@@H]5O[C@H](C(=O)O)[C@@H](O[C@@H]6OC[C@@H](O)[C@H](O)[C@H]6O)[C@H](O[C@@H]6OC[C@](O)(CO)[C@H]6O)[C@H]5O)C(C)(C)C4CC[C@@]3(C)[C@]1(C)C[C@H]2O (some centres undefined),5.32% [at 30.2 µM] (inactive)
9,CC1(C)CC[C@]2(C(=O)O[C@@H]3O[C@H](CO[C@@H]4O[C@H](CO)[C@@H](O)[C@H](O)[C@H]4O[C@@H]4O[C@H](CO)[C@H](O)[C@H](O)[C@H]4O)[C@@H](O)[C@H](O[C@@H]4O[C@H](CO)[C@@H](O)[C@H](O)[C@H]4O)[C@H]3O)CC[C@]3(C)C(=CCC4[C@@]5(C)CC[C@H](O[C@@H]6OC[C@@H](O)[C@H](O)[C@H]6O)[C@@](C)(C(=O)O)C5CC[C@]43C)[C@@H]2C1 (some centres undefined),0.475% [at 12.4 µM] (inactive)
10,CC(=O)NC1C(OC(C)(C)C2CCC3(C)C=C(C4CCC5C4(C)CC(O)C4OC(C(C)(C)O)CCC45C)CCC3O2)OC(CO)C(O)C1O (centres undefined),-6.04% [at 30.2 µM] (inactive)
11,C=C1C[C@@]23CCC4[C@@](C)(CCC[C@@]4(C)C(=O)OC)C2CC[C@@H]1C3 (some centres undefined),-0.814% [at 57.7 µM] (inactive)
12,C[C@@H]1O[C@@H](O[C@@H]2CO[C@@H](O[C@H]3CC[C@@]4(C)C(CC[C@]5(C)C4CC=C4[C@@H]6CC(C)(C)CC[C@]6(C(=O)O[C@@H]6O[C@H](CO)[C@@H](O)[C@H](O)[C@H]6O)CC[C@]45C)[C@]3(C)CO)[C@H](O)[C@H]2O[C@@H]2O[C@H](CO)[C@@H](O)[C@H](O)[C@H]2O)[C@H](O)[C@H](O)[C@H]1O (some centres undefined),-4.42% [at 30.2 µM] (inactive)
13,CC[C@]1(O)CC2CN(CCc3c([nH]c4ccccc34)[C@@](C(=O)OC)(c3cc4c(cc3OC)N(C=O)[C@H]3[C@@](O)(C(=O)OC)[C@H](OC(C)=O)[C@]5(CC)C=CCN6CC[C@]43[C@@H]65)C2)C1 (some centres undefined),1.84% [at 57.7 µM] (inactive)
14,C1CCC[C@H]2CCCN3CC[C@@H](CCCCCC[C@@H]4CCCN5CC[C@@H](CC1)O[C@@H]45)O[C@@H]23,-0.14% [at 0.247 µM] (inactive)
15,CC(C)=CCC[C@](C)(O)[C@H]1CC[C@]2(C)[C@@H]1[C@H](O)CC1[C@@]3(C)CC[C@H](O)C(C)(C)C3[C@@H](O[C@@H]3O[C@H](CO)[C@@H](O)[C@H](O)[C@H]3O[C@@H]3OC[C@@H](O)[C@H](O)[C@H]3O)C[C@]12C (some centres undefined),-1.67% [at 30.2 µM] (inactive)
16,Cc1c2cc(c(C(=O)O)c1C)OC1OC(C(O)C(O)C1O)C(O)C(O)C1OC(O2)C(O)C(O)C1O (centres undefined),1.65% [at 57.7 µM] (inactive)
17,C=CCC1=C[C@]2(OC)[C@H](C)[C@@H](c3ccc(O)c(OC)c3)O[C@]2(OC)CC1=O,1.95% [at 57.7 µM] (inactive)
18,COC(=O)C1=CO[C@@H](O[C@@H]2O[C@H](CO[C@@H]3O[C@H](COC(=O)/C=C/c4cc(OC)c(O)c(OC)c4)[C@@H](O)[C@H](O)[C@H]3O)[C@@H](O)[C@H](O)[C@H]2O)[C@@H]2C(CO)=CC[C@H]12,-5.27% [at 30.2 µM] (inactive)
19,CC1=CC(=O)CC(C)(C)[C@H]1/C=C/C(CO)O[C@@H]1O[C@H](CO)[C@@H](O)[C@H](O)[C@H]1O (some centres undefined),-0.0888% [at 57.7 µM] (inactive)
